USP30 block: human USP30 deubiquitinase inhibition; inhibition, % at 25 µM; Q70CQ3; purified USP30, Ub-rhodamine cleavage fluorescence; 47,000 tested, 5.3% active
Target sequence (Q70CQ3 whole entry, looked up): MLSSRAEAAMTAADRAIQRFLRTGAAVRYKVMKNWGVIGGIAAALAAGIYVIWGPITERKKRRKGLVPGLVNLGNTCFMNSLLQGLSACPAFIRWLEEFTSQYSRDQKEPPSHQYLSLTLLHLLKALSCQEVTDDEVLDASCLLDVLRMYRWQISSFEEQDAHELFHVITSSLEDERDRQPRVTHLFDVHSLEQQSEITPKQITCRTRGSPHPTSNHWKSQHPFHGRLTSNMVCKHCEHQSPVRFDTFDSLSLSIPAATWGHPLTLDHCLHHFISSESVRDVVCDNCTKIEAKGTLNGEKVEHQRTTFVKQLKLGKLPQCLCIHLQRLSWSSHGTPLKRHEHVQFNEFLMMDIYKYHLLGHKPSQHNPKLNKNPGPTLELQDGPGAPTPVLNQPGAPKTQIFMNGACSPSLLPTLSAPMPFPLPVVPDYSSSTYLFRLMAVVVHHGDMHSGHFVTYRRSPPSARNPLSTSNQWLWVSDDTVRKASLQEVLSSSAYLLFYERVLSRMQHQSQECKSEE
USP28 inh: inhibitors of human USP28 deubiquitinase; Q96RU2; purified USP28, Ub-rhodamine cleavage fluorescence, 30 min; inhibition, % at 25 µM; 47,000 tested, 3% active; AID 1645857
USP17 inh: inhibitors of human USP17 deubiquitinase; A8MUK1; purified USP17, Ub-rhodamine cleavage fluorescence, 3 h; inhibition, % at 50 µM; 47,000 tested, 6.5% active; AID 1645855
OTUD3 inh: inhibitors of human OTUD3 deubiquitinase. purified OTUD3, Ub-rhodamine fluorescence, 2 h. inhibition, % at 25 µM. 47,000 tested, 0.7% active. AID 1645858
Starred values were filed as active, the others as inactive; i = inactive; · = no result given. Shown are actives, neighbours in structure and some others; about 11% of the full set was active somewhere. Rule as the data show it: active = inhibition above about 30%; inactive = the rest.

SMILES	USP30 block	USP28 inh	USP17 inh	OTUD3 inh
O=C(NCc1cccc(Cl)c1)c1cc(CN2CCOCC2)on1	16	0	-1	0
Cc1c(Cl)cccc1NC(=O)CC(NCc1ccco1)C(=O)O (stereo not drawn)	1	-1	1	-4
COc1cccc(-c2noc(NCCc3ccc(SC)cc3)n2)c1	-5	32*	-5	-5
c1ccc2c(c1)N=C(c1ccc3c(c1)OCO3)CCN2	-60	13	41*	-14
O=C(CSc1nnc(-c2sccc2-n2cccc2)o1)c1ccc(Cl)cc1	15	6	33*	12
COc1cc(O)c2c(=O)c(-c3ccc(O)cc3)coc2c1	14	30*	73*	0
COc1ccc(-c2nc(CNC(=O)COc3ccc(C)cc3)cs2)cc1	12	7	57*	9
CC(C(=O)O)C(=O)O	-2	-8	-2	0
COc1cc(OC)c2c(C)c(CC(=O)NCCc3c[nH]c4ccccc34)c(=O)oc2c1	-1	-9	33*	-8
Cc1ccc2c(c1)N(S(C)(=O)=O)CCC(C(=O)Nc1ccccc1)O2 (stereo not drawn)	19	6	5	7
CC1CCCCN1c1nc(F)c2c(c1F)S(=O)(=O)CCN2Cc1cccnc1 (stereo not drawn)	-36	-10	35*	-4
O=C(C1CCN(c2ncccn2)CC1)N1CCN(c2nsc3ccccc23)CC1	13	5	6	9
Cc1ccc2nc(CNc3ccc(F)cc3C)cc(=O)n2c1	26	52*	85*	42*
COCc1nc2c(NC(=O)NCc3ccco3)cccn2n1	-1	22	2	14
COc1ccccc1CN1CCC([C@@H]2C[C@H](C(F)(F)F)n3ncnc3N2)CC1	31*	8	11	5
Cc1cccc(CNC(=O)c2cnc3sc4c(n3c2=O)CCCC4)c1	37*	7	16	13
O=C(C1CCCN(S(=O)(=O)Cc2ccccc2)C1)N1CCC(Cc2ccccc2)CC1 (stereo not drawn)	31*	14	3	11
COc1cccc(-c2noc(-c3occc3Br)n2)c1	4	30	40*	15
O=c1oc2ccccc2c2nn(-c3ccccn3)cc12	27	0	51*	-7
O=C(c1nnn(Cc2ccc(Cl)cc2)c1-n1cccc1)N1CCSCC1	7	36*	7	5
COc1ccccc1CNCC(O)(c1ccccc1)c1ccc(F)cc1 (stereo not drawn)	36*	20	8	24
CCc1ccc(-c2nc(SC(C)C(=O)NC3CCCc4ccccc43)n[nH]2)cc1 (stereo not drawn)	40*	12	48*	10
O=C(Nc1ccc(S(=O)(=O)N2CCCC2)cc1)c1ccc(N2CCCC2=O)cc1	16	28	-5	4
COc1cc(C(=O)N(Cc2cc(=O)[nH]c3ccccc23)C(C)C)cc(OC)c1OC	31*	14	19	14
O=C(O)CCCCCN1C(=O)CC(c2ccc(Cl)cc2)CC1=O	-73	32*	76*	8
SMILES	USP30 block	USP28 inh	USP17 inh	OTUD3 inh
COc1ccc(CNC(=O)CC(c2cccc(F)c2)n2cccc2)cc1 (stereo not drawn)	35*	19	13	20
COc1cc(CNc2nn[nH]n2)ccc1OCc1cccc(C)c1	15	10	17	7
COCC(C)n1c(C)cc(C(=O)CSc2nncn2-c2ccccc2OC)c1C (stereo not drawn)	-19	-18	-9	-3
CCN1CCN(CCNC(=O)c2ccc(N3CCc4ccccc43)s2)CC1	-67	12	1	-15
CCOC(=O)c1noc2nc(C)n(Cc3nc(-c4ccc(OC)cc4)oc3C)c(=O)c12	-3	-1	0	1
CCCCN1CC(C(=O)Nc2ccc(C(=O)Nc3ccc(Cl)cc3)cc2)CC1=O (stereo not drawn)	64*	18	21	-10
COc1ncnc2scc(C)c12	1	1	0	5
Cc1c(Cl)cccc1Nc1nc2c(S(=O)(=O)c3ccccc3)nnn2c2ccc(Cl)cc12	·	·	57*	1
O=S(=O)(c1ccc(Cl)cc1)N(Cc1ccccc1)Cc1nnnn1-c1ccccc1	30*	20	12	17
Cc1c(Cl)cccc1NS(=O)(=O)c1ccc2[nH]cc(C(=O)N3CCCCCC3)c(=O)c2c1	-82	3	-14	-3
COc1ccc(NC(=O)c2ccc(C)cc2)cc1	31*	25	45*	4
O=C(CC1C(=O)N(C2CCCC2)c2nc3ccccc3n21)Nc1ccccc1C(F)(F)F (stereo not drawn)	23	0	34*	13
O=C(Nc1nnc2n1CCCS2)c1ccc(C(F)(F)F)cc1	6	17	2	6
Cc1n[nH]c(C)c1CCc1nc2c3ccccc3nc(SCC(=O)c3ccc(F)cc3)n2n1	71*	8	53*	12
COc1ccccc1CNC(=O)CC1c2ncccc2C(=O)N1c1ccccc1 (stereo not drawn)	-16	-9	-14	-3
COc1ccc(Sc2nc(-c3ccccn3)ncc2OC)cc1	35*	8	6	14
O=C(Cc1ccc(Cl)c(Cl)c1)Nc1cccc2ncccc12	-143	2	27	-42
Cc1cccc(OCC(=O)NCc2cc(-c3ccccc3F)on2)c1	42*	18	42*	16
C/C1=C/CC(O)/C=C/C(C)C(O)C(C)/C=C(\C)C(=O)c2c(O)c(C)cc3c2C(=O)C(Cl)=C(NC(=O)\C=C/C=C/C=C\C(C)C(O)CC1=O)C3=O (stereo not drawn)	-98	0	74*	-20
CC1OC2CC(O)C1(O)C1=C2C(=O)c2c(O)c3c(c(O)c2C1=O)[C@H](C)O[C@H]1CC(=O)O[C@@H]31 (stereo partly drawn)	-81	11	56*	-7
Cc1nc(-c2ccccc2)sc1C(=O)Nc1ccc2c(c1)OCCO2	17	50*	11	11
CC(=O)CSc1nc(C)nc2c1oc1ccccc12	1	5	29	-7
N#Cc1cc2c(nc1SCC(=O)NCc1ccccc1)CCCC2	20	13	59*	16
O=C(NCc1cccc(Br)c1)c1ccc(-c2cccnc2)nc1	0	3	0	4
CC1=C(C(=O)Nc2ccc(Cl)cc2)C(c2cccnc2)n2ncnc2N1 (stereo not drawn)	-12	-12	-6	-10
COc1cccc(-c2nccnc2C2CCCN(CC(N)=O)C2)c1 (stereo not drawn)	2	-10	0	0
Cc1ccn2cc(CCNS(=O)(=O)c3ccc4ccccc4c3)nc2c1	-2	9	3	3
COc1cccc(CNC(=O)c2nc3c(s2)CCNCC3)c1	-9	7	34*	-3
O=C(COC(=O)C(Cc1c[nH]c2ccccc12)NC(=O)c1ccccc1Cl)Nc1cc(F)ccc1F (stereo not drawn)	16	22	32*	10
CCn1ncc(CN(C)C(=O)Nc2ccc(Cl)cc2)c1C	32*	9	16	9
